# Measured values as given in PubChem BioAssay (NCI).
# This is part of a sample that, as a whole, favours compounds with a hit. Of some 83,000 tested, about 20% had one in any assay.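 Interpretation: 100, growth as untreated; towards 0, rising growth inhibition; 0, no net growth; 0 to -100, cell death. Compounds scoring below 10 were considered active.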 Values without a mark were called inactive. Calls of active or inactive are those of the source.
# System: HL-60(TB) leukemia
# Assay: NCI-60 one-dose screen, 48 h (100 = growth as untreated, 0 = no growth, -100 = all killed)
# Details: 10 µM unless noted
row,Structure (SMILES),growth
1,CNC(=O)c1cc(Oc2ccc3nc(NC(=O)NC(C)C)sc3c2)ccn1,47.8%
2,C/C(=N\O)c1ccc(NC(=O)CSc2nnc(-c3cc(-c4ccc(S(C)(=O)=O)cc4)nc4ccccc34)n2-c2ccccc2)cc1,84%
3,COc1cc(CNC(=O)CCCC/C=C/C(C)C)ccc1O,91.1%
4,CCOC(=O)c1c(O)cc(-c2ccccc2)cc1-c1sc(N(C)Cc2ccccc2)nc1Cl,100%
5,CC(=O)Nc1ccc(S(=O)(=O)NC2CCCCC2)cc1,96%
6,c1ccc(Sc2ccccc2)cc1,85.8%
7,Nc1c(C(=O)Nc2ccccc2)sc2nc3c(cc12)CCC3,60.9%
8,CON=C1C[C@]2(C[C@@H]3C[C@@H](C/C=C(\C)C[C@@H](C)/C=C/C=C4\CO[C@@H]5[C@H](O)C(C)=C[C@@H](C(=O)O3)[C@]45O)O2)O[C@H](/C(C)=C/C(C)C)[C@H]1C,-43.6% (active)
9,N#Cc1ccc(-c2ccc(COc3ccc(CC4SC(=O)NC4=O)cc3)cc2)cc1 (stereo not given),70.5%
10,COc1ccc2c(c1)CC=C1[C@@H]2CC[C@]2(C)C(=O)/C(=N/O)C[C@@H]12,53.4%
11,O=C1/C(=C/c2ccc(-c3cccc(C(F)(F)F)c3)o2)SC(=S)N1CCc1ccc(O)cc1,35.7%
12,OCCCc1ccccc1,99%
13,COc1ccc(/C=N\NC(=O)c2ccc3nc(-c4ccc(Cl)cc4)[nH]c3c2)cc1,96.3%
14,CC1CCCN(CCCCOc2ccc(-c3ccc(C#N)cc3)cc2)C1 (stereo not given),92.6%
15,COc1ccc(/C=C/C(=O)c2cc3c(N)c(C(=O)Nc4cccc5ccccc45)sc3nc2C)cc1,81.9%
16,CC(C)[C@H]1CC[C@H]2[C@@H](CC[C@H]3[C@](C)(CN)CCC[C@]23C)C1,71.8%
17,CCOC(=O)c1c(C)[nH]c(CO)c1C,97.1%
18,O=S(=O)(Nc1cccc(Cl)c1)c1ccc(-c2cnc(C3CC3)o2)cc1,2.04% (active)
19,COc1ccc(/C(C)=C(\c2ccc(OCCN3CCCCCC3)cc2)c2ccc(OC(=O)C3CCCCC3)cc2)cc1,-41.1% (active)
20,O=C1Nc2cc(Cl)ccc2Oc2cc(Oc3ccccc3)ccc21,38.6%

row,Structure (SMILES),growth
1,O=C(Nc1cc(-c2ccccc2)[nH]n1)c1ccc(Cl)cc1,42.1%
2,COc1cc(C2CC(c3ccc(Nc4ccnc5cc(Cl)ccc45)cc3)=NN2C=O)cc(OC)c1OC (stereo not given),19.7%
3,O[C@H]1[C@H]2c3cc4c(cc3CN3CCC(=C[C@@H]1O)[C@H]23)OCO4,5.02% (active)
4,CSc1nnc(-c2cc3c([nH]c4ccccc43)c(-c3cccc(O)c3)n2)n1-c1ccc(C)cc1,-16.1% (active)
5,CCCCCCCCCCCC(c1ccccc1)[N+](C)(C)C (stereo not given),-30.5% (active)
6,CCN1CCN(CCNc2nccc(-c3c(-c4ccc(F)c(OC)c4)nc4sccn34)n2)S1(=O)=O,89.1%
7,CCOC(=O)c1c(Cl)c2c(n1Cc1cc(OC)cc(OC)c1)-c1oncc1CCC2,0.728% (active)
8,CCOC(=O)Cn1c(=O)c2c3ccccc3n(C)c2n2nnc(-c3ccccc3)c12,68.5%
9,CC(C)(C)c1nc(-c2cccc(NS(=O)(=O)c3c(F)cccc3F)c2F)c(-c2ccnc(N)n2)s1,35.1%
10,COc1ccc2[nH]c(C(=O)N3CCN(C(=O)OCc4ccc5c(Br)cc(Br)c(O)c5n4)CC3)cc2c1,-42.1% (active)
11,O=C1/C(=C/c2ccc(-c3ccccc3C(F)(F)F)o2)SC(=S)N1CCc1ccc(O)cc1,20.8%
12,OC(c1ccccc1)c1nnc(SCc2ccccc2)n1Cc1ccccc1 (stereo not given),112%
13,CNC(=O)c1cc(Oc2ccc3c(c2)sc2nc(-c4ccc(NC(C)=O)cc4)cn23)ccn1,44.2%
14,COc1ccc2c(c1)CC[C@@H]1[C@@H]2CC[C@]2(C)[C@@H](O)C(=O)C[C@@H]12,108%
15,COc1ccc(C2NN=C3c4ccccc4CCC32)cc1 (stereo not given),40.7%
16,O=C(C=C=Nc1ccccc1)C(=O)N=C=Cc1ccccc1,-26% (active)
17,CC1(C)C(N(O)C(=O)Nc2ccc(Cl)cc2)N(c2ccc(Cl)cc2)C(=O)N1CC(=O)N/N=C/C=C/c1ccc([N+](=O)[O-])o1 (stereo not given),-36% (active)
18,CC(=O)c1ccccc1NC(=O)C(C)(c1ccccc1)c1ccccc1,94.3%
19,COc1cc(-c2nc3cc(Cl)c(Cl)cc3[nH]2)ccc1OCC(=O)N=Nc1c(O)[nH]c2ccc(Cl)cc12,-32.7% (active)
20,O=[N+]([O-])c1ccc(NC(c2ccccc2)c2ccc3cccnc3c2O)cc1 (stereo not given),-9.64% (active)
